# In PMC7862700, “An all-to-all approach to the identification of sequence-specific readers for epigenetic DNA modifications on cytosine”:
# What was measured:
# Test in all cases: DAPPL (digital affinity profiling via proximity ligation, sequencing); 10 mM Tris-HCl pH 7.5, 50 mM NaCl, 1 mM DTT, 4% glycerol, room temperature, 30 min; GST-TFs on glutathione beads, 16-mer random dsDNA library, 0.1% formaldehyde crosslink after washing; high values mean tight binding
# FLI1 = target: T1, FLI1 (Homo sapiens, UniProt Q01543 1-452); details: protein: recombinant; tags: N-terminal GST; dsDNA, one strand shown
# T1 sequence: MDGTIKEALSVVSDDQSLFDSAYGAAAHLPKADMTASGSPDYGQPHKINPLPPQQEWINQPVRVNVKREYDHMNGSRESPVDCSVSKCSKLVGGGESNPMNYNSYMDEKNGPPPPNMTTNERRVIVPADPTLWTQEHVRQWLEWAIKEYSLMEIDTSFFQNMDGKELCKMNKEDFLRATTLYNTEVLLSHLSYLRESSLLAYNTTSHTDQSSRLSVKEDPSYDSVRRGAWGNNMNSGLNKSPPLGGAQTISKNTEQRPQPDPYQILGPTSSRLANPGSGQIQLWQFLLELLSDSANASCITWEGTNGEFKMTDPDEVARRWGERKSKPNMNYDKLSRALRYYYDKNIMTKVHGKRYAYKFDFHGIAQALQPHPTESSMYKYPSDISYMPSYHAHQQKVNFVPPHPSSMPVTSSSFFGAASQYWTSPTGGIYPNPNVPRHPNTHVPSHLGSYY
# Summary of the method: (§1)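 After expression in yeast as GST fusions, human transcription factors were bound to glutathione beads, DNA-barcoded and mixed with a tag-only sample. The pools were incubated with 200 nmole of a 16-mer random double-stranded DNA library in Tris/NaCl/DTT/glycerol buffer (30 min, room temperature), washed and crosslinked with 0.1% formaldehyde. Proximity ligation with BsaI/T4 ligase ran for 1 h at 37 °C, before PCR amplification and sequencing on an Illumina NextSeq500. Binding signal is a hexamer's read frequency for a factor divided by its frequency for the tag-only sample.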
# ELK1 = target: T2, ELK1 (Homo sapiens, UniProt P19419 1-428); details: protein: recombinant; tags: N-terminal GST; dsDNA, one strand shown
# T2 sequence: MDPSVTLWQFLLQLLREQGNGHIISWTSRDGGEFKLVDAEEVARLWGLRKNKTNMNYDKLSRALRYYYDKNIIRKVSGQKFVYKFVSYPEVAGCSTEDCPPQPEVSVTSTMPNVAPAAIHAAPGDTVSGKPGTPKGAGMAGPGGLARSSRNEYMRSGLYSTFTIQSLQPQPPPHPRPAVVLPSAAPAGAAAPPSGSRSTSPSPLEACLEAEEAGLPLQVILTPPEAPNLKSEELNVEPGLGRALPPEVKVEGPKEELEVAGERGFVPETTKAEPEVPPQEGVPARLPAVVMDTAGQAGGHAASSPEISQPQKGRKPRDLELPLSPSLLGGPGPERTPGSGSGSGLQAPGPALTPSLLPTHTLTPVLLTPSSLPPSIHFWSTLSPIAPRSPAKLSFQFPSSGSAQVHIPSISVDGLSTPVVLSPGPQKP
# Summary of the method: as §1
# GABPA = target: T3, GABPA (Homo sapiens, UniProt Q06546 1-454); details: protein: recombinant; tags: N-terminal GST; dsDNA, one strand shown
# T3 sequence: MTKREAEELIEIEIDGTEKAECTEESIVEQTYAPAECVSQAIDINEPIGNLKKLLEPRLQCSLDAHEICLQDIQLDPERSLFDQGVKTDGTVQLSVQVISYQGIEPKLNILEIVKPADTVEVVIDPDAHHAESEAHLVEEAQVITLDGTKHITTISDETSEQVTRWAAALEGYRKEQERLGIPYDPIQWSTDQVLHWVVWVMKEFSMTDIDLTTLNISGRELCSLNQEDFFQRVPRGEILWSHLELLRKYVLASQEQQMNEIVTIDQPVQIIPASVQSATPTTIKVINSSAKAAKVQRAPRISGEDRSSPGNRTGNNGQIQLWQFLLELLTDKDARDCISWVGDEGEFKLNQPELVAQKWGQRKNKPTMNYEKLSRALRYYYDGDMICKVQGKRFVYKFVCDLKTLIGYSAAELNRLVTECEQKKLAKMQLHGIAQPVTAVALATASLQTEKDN
# Summary of the method: as §1
# ERG = target: T4, ERG (Homo sapiens, UniProt P11308 1-479); details: protein: recombinant; tags: N-terminal GST; dsDNA, one strand shown
# T4 sequence: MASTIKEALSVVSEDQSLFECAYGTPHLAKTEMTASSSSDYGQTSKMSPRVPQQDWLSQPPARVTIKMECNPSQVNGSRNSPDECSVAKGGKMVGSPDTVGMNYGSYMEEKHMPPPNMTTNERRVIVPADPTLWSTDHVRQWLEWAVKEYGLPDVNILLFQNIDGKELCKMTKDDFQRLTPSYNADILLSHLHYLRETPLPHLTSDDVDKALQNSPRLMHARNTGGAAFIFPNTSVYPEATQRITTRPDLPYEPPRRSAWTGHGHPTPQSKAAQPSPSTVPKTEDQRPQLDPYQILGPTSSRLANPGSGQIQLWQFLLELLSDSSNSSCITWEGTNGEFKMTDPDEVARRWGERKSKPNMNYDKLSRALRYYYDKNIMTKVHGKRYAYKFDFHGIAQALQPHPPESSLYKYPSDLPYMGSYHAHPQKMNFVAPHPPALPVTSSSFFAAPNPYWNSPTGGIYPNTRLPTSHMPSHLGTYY
# Summary of the method: as §1
# ELF1 = ELF1 (Homo sapiens, UniProt P32519 1-619); details: protein: recombinant; tags: N-terminal GST; dsDNA, one strand shown
# Summary of the method: as §1
# EHF = target: T5, EHF (Homo sapiens, UniProt Q9NZC4 1-300); details: protein: recombinant; tags: N-terminal GST; dsDNA, one strand shown
# T5 sequence: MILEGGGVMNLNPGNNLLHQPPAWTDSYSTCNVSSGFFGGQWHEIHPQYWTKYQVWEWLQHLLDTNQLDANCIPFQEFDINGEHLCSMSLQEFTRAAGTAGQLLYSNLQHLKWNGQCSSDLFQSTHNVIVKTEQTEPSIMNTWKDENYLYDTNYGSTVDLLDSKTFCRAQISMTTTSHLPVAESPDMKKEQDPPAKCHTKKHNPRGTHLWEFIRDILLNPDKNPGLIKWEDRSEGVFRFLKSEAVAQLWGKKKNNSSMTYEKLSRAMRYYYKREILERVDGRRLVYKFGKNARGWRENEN
# Summary of the method: as §1
# SPI1 = SPI1 (Homo sapiens, UniProt P17947 1-270); details: protein: recombinant; tags: N-terminal GST; dsDNA, one strand shown
# Summary of the method: as §1
# SPIB = SPIB (Homo sapiens, UniProt Q01892 1-262); details: protein: recombinant; tags: N-terminal GST; dsDNA, one strand shown
# Summary of the method: as §1
# ELK3 = target: T6, ELK3 (Homo sapiens, UniProt P41970 1-407); details: protein: recombinant; tags: N-terminal GST; dsDNA, one strand shown
# T6 sequence: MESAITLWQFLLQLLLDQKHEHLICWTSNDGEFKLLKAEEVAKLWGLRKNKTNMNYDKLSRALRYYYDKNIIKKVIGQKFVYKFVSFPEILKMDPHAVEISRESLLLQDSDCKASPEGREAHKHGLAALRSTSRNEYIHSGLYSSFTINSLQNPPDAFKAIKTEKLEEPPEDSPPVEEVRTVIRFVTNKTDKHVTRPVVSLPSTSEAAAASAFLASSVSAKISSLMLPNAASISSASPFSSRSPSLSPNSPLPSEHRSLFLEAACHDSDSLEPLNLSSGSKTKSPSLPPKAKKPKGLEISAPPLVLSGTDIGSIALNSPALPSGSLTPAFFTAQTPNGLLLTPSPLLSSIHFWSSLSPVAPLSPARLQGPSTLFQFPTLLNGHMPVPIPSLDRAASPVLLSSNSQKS
# Summary of the method: as §1
# FEV = target: T7, FEV (Homo sapiens, UniProt Q99581 1-238); details: protein: recombinant; tags: N-terminal GST; dsDNA, one strand shown
# T7 sequence: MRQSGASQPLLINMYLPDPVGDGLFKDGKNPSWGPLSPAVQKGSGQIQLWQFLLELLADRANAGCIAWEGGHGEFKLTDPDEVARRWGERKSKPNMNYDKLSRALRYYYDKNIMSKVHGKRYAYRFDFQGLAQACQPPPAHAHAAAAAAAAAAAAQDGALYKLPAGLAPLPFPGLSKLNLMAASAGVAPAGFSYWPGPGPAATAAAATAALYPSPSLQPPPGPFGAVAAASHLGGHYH
# Summary of the method: as §1
# ETV5 = ETV5 (Homo sapiens, UniProt P41161 1-510); details: protein: recombinant; tags: N-terminal GST; dsDNA, one strand shown
# Summary of the method: as §1
# HSF1 = HSF1 (Homo sapiens, UniProt Q00613 1-529); details: protein: recombinant; tags: N-terminal GST; chain copies: 3; dsDNA, one strand shown
# Summary of the method: as §1
# SPIC = target: T8, SPIC (Homo sapiens, UniProt Q8N5J4 1-248); details: protein: recombinant; tags: N-terminal GST; dsDNA, one strand shown
# T8 sequence: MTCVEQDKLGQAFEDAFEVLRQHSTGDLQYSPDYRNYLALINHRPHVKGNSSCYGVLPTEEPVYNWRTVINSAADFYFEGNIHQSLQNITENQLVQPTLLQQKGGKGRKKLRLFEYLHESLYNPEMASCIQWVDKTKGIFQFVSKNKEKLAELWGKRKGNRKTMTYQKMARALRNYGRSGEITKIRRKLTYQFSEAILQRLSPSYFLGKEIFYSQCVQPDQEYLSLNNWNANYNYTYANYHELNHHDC
# Summary of the method: as §1
# ELF4 = ELF4 (Homo sapiens, UniProt Q99607 1-663); details: protein: recombinant; tags: N-terminal GST; dsDNA, one strand shown
# Summary of the method: as §1
# ELK4 = target: T9, ELK4 (Homo sapiens, UniProt P28324-2 1-405); details: protein: recombinant; tags: N-terminal GST; dsDNA, one strand shown
# T9 sequence: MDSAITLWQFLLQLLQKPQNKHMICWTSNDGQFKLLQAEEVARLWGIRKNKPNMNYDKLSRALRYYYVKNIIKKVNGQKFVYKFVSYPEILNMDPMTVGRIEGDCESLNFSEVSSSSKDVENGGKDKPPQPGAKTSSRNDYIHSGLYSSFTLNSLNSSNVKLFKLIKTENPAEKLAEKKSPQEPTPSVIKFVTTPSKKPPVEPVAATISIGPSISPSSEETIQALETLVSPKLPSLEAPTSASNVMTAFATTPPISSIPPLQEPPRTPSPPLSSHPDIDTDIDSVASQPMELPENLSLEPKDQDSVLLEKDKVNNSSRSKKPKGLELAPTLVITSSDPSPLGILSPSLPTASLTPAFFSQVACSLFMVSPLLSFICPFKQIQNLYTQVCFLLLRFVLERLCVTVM
# Summary of the method: as §1
# ETV2 = target: T10, ETV2 (Homo sapiens, UniProt O00321 1-342); details: protein: recombinant; tags: N-terminal GST; dsDNA, one strand shown
# T10 sequence: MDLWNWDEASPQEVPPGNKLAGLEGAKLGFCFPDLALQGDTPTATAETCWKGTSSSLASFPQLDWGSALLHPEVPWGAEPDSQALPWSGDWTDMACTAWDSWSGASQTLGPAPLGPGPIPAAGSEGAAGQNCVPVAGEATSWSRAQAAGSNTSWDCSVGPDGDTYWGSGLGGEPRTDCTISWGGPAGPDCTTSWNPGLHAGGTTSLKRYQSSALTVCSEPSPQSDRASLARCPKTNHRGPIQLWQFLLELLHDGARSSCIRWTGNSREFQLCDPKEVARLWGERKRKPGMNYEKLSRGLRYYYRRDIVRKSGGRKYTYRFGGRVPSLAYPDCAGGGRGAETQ
# Summary of the method: as §1
# ELF3 = target: T11, ELF3 (Homo sapiens, UniProt P78545 1-371); details: protein: recombinant; tags: N-terminal GST; dsDNA, one strand shown
# T11 sequence: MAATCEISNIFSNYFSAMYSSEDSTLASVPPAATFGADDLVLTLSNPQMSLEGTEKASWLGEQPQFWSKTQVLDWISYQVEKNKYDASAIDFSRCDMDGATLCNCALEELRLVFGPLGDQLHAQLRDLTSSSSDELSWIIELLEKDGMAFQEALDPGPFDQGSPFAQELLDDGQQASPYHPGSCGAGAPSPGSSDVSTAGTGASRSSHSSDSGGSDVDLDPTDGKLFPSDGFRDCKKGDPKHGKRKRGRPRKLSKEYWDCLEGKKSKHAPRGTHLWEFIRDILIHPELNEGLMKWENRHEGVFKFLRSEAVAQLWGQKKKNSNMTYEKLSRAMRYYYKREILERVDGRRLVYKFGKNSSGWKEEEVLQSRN
# Summary of the method: as §1
# CRX = CRX (Homo sapiens, UniProt O43186 1-299); details: protein: recombinant; tags: N-terminal GST; dsDNA, one strand shown
# Summary of the method: as §1
# ETV1 = ETV1 (Homo sapiens, UniProt P50549 1-477); details: protein: recombinant; tags: N-terminal GST; dsDNA, one strand shown
# Summary of the method: as §1
# SPIB, sequence (Q01892 whole entry): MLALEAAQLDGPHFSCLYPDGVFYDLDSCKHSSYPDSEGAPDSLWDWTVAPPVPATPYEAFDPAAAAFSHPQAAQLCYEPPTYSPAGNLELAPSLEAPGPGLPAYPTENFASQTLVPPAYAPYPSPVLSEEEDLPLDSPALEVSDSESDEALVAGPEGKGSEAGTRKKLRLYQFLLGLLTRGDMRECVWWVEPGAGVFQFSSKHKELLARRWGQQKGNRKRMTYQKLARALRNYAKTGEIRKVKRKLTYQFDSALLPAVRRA
# CRX, sequence (O43186 whole entry): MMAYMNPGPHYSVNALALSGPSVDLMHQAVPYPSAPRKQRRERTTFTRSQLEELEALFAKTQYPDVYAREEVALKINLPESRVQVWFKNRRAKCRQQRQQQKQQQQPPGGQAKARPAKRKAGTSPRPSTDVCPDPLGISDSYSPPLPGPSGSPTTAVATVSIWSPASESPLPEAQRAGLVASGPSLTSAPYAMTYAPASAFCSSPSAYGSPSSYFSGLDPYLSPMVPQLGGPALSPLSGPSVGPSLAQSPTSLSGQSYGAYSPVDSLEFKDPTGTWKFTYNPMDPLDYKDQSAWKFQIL
# ELF4, sequence (Q99607 whole entry): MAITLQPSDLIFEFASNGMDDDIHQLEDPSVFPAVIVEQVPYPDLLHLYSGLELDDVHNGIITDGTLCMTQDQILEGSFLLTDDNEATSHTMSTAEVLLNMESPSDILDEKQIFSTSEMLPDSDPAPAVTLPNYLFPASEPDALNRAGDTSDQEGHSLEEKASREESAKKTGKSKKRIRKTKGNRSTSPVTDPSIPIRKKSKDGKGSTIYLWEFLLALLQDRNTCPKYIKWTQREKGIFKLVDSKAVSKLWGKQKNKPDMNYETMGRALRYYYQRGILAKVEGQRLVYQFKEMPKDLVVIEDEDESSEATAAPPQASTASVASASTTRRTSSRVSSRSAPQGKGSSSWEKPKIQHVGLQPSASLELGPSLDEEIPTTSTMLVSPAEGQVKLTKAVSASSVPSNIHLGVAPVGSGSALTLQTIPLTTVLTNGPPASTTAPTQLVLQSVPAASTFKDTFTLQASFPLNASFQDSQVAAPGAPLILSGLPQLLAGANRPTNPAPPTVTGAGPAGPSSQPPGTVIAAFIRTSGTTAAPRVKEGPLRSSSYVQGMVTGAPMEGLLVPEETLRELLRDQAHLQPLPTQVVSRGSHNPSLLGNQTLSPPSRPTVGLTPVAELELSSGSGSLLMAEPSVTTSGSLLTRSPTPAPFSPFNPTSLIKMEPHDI
# ETV1, sequence (P50549 whole entry): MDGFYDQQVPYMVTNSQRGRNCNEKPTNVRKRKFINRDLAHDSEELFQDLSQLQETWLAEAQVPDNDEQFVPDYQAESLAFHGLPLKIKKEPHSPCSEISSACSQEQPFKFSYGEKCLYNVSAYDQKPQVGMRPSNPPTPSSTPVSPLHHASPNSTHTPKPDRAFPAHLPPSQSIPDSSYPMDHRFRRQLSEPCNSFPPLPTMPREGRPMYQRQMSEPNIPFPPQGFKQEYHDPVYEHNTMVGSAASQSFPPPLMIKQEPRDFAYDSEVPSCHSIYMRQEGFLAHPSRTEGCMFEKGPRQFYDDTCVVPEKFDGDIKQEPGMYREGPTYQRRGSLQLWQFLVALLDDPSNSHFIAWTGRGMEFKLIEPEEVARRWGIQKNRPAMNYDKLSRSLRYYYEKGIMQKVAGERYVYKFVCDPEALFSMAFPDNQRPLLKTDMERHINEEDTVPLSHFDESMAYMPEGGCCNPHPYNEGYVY
# HSF1, sequence (Q00613 whole entry): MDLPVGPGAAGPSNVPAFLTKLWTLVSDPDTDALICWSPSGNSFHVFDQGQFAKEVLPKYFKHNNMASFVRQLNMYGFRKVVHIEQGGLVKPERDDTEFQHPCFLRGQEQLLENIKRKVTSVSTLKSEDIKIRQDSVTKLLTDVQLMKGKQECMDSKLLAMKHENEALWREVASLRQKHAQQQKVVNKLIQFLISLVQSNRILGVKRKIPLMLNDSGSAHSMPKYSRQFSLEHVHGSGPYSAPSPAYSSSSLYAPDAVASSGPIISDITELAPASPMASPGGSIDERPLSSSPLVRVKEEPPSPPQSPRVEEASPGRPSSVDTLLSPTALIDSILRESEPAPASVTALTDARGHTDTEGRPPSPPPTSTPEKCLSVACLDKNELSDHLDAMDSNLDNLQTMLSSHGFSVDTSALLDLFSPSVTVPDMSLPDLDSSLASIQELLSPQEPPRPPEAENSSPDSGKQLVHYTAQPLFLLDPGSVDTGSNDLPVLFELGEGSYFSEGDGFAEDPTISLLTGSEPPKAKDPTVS
# ELF1, sequence (P32519 whole entry): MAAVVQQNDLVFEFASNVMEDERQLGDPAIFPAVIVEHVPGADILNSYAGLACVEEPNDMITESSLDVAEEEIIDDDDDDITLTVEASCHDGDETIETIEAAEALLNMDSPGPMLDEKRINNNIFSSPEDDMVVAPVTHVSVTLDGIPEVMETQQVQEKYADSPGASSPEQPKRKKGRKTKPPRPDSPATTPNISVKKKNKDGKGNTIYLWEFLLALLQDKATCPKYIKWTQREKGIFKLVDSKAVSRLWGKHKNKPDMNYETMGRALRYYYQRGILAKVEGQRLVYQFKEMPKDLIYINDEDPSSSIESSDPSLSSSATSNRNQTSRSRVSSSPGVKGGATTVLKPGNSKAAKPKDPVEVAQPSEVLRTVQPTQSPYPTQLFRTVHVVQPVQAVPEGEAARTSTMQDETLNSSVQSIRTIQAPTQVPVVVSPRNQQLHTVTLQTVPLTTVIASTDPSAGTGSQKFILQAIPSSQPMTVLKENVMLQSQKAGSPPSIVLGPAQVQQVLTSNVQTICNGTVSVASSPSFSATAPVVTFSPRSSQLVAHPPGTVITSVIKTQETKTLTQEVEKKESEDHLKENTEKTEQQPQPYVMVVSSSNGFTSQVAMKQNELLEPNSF
# ETV5, sequence (P41161 whole entry): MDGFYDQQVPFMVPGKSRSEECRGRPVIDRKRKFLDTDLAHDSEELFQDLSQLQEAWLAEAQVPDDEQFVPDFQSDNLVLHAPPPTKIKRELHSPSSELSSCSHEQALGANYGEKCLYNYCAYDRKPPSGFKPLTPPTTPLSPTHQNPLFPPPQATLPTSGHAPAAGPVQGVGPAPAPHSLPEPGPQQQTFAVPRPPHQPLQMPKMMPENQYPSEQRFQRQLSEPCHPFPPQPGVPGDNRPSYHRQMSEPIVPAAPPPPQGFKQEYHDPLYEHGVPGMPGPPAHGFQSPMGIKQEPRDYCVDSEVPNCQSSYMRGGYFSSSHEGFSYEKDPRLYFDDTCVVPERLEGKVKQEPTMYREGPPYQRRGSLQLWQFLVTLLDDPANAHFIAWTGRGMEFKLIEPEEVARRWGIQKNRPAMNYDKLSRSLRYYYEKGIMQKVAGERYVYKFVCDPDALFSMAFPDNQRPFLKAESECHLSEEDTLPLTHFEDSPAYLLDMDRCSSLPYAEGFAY
sequence,measurement,setting,value
CTAACA,binding signal,FLI1,"1.28 fold enrichment (6-mer frequency, TF over GST control)"
same,binding signal,ELK1,"1.24 fold enrichment (6-mer frequency, TF over GST control)"
same,binding signal,GABPA,"1.16 fold enrichment (6-mer frequency, TF over GST control)"
same,binding signal,ERG,"1.21 fold enrichment (6-mer frequency, TF over GST control)"
same,binding signal,ELF1,"1.25 fold enrichment (6-mer frequency, TF over GST control)"
same,binding signal,EHF,"1.21 fold enrichment (6-mer frequency, TF over GST control)"
same,binding signal,SPI1,"1.24 fold enrichment (6-mer frequency, TF over GST control)"
same,binding signal,SPIB,"1.17 fold enrichment (6-mer frequency, TF over GST control)"
same,binding signal,ELK3,"1.15 fold enrichment (6-mer frequency, TF over GST control)"
same,binding signal,FEV,"1.2 fold enrichment (6-mer frequency, TF over GST control)"
same,binding signal,ETV5,"1.26 fold enrichment (6-mer frequency, TF over GST control)"
same,binding signal,HSF1,"1.08 fold enrichment (6-mer frequency, TF over GST control)"
same,binding signal,SPIC,"1.26 fold enrichment (6-mer frequency, TF over GST control)"
same,binding signal,ELF4,"1.2 fold enrichment (6-mer frequency, TF over GST control)"
same,binding signal,ELK4,"1.17 fold enrichment (6-mer frequency, TF over GST control)"
same,binding signal,ETV2,"1.21 fold enrichment (6-mer frequency, TF over GST control)"
same,binding signal,ELF3,"1.28 fold enrichment (6-mer frequency, TF over GST control)"
same,binding signal,CRX,"1.2 fold enrichment (6-mer frequency, TF over GST control)"
same,binding signal,ETV1,"1.15 fold enrichment (6-mer frequency, TF over GST control)"
